Among the test systems are RPMI-8226 leukemia; OVCAR-8 ovarian; OVCAR-5 ovarian; OVCAR-4 ovarian; IGROV1 ovarian; HS 578T breast; NCI/ADR-RES ovarian; T-47D breast; BT-549 breast; MDA-MB-435 melanoma; SW-620 colon; MCF7 breast; HCT-116 colon; HCC-2998 colon; KM12 colon; SK-OV-3 ovarian; OVCAR-3 ovarian.
Test in all cases: NCI-60 one-dose screen, 48 h (100 = growth as untreated, 0 = no growth, -100 = all killed)
Holding throughout (conditions): 10 µM unless noted

Each structure is given as a SMILES string. The panel holds about 83,000 compounds, 20% with a hit somewhere; the sample as a whole holds those more often.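 Plates (96-well) were seeded with cells, treated with compound at one concentration, and incubated for 48 hours before percent growth was determined.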 A number with no mark means an inactive call. Activity calls are given as the source filed them. The calls were made as follows: active = growth percent below 10; inactive = the rest.

Consider `Cn1cc(-c2nn3cc(-c4cccnc4)nc3s2)c2ccccc21`, for which the growth is 30.4% in the assay with RPMI-8226 leukemia; 36.4% in the assay with OVCAR-8 ovarian; 36.6% in the assay with OVCAR-5 ovarian; 76.6% in the assay on OVCAR-4 ovarian; 40.2% in the assay with IGROV1 ovarian; 31.3% with HS 578T breast. Further, the growth is 18.9% in the assay on NCI/ADR-RES ovarian; 27.7% in the assay on T-47D breast; 22.2% with BT-549 breast; -39.1% (active) with MDA-MB-435 melanoma; 17.1% in the assay on SW-620 colon; 15.8% with MCF7 breast. For the same molecule, the growth is 16.8% in the assay on HCT-116 colon, 60.2% in the assay on HCC-2998 colon and 29.6% in the assay on KM12 colon.
As for `COc1ccc(NC(=O)Cn2cc(CN3C(=O)c4ccc([N+](=O)[O-])cc4C3=O)nn2)cc1`, the growth was 102% with RPMI-8226 leukemia; 94.2% in the assay on OVCAR-8 ovarian; 115% with OVCAR-5 ovarian; 112% in the assay on OVCAR-4 ovarian; 93.2% in the assay on SK-OV-3 ovarian; 107% in the assay with IGROV1 ovarian. The growth was 106% in the assay with HS 578T breast; 95.5% in the assay on T-47D breast; 111% in the assay with BT-549 breast; 110% with MDA-MB-435 melanoma; 97.5% with SW-620 colon; 109% in the assay on HCT-116 colon. Further, the growth in the assay with HCC-2998 colon was 102%; in the assay on KM12 colon it was 106%.
For `COc1ccc([C@H]2[C@H](O)C(=O)N2c2cc(OC)c(OC)c(OC)c2)cc1`, the growth in the assay with RPMI-8226 leukemia was 22.8%; in the assay on OVCAR-8 ovarian, 2.46% (active); in the assay with OVCAR-5 ovarian it was 29.5%; with OVCAR-4 ovarian it was 69.8%; in the assay with SK-OV-3 ovarian, 37.7%; in the assay on HS 578T breast it was 16.6%. Further, the growth with NCI/ADR-RES ovarian was 18%; with T-47D breast, 70.2%; with BT-549 breast, -2.44% (active); in the assay on SW-620 colon, 20.3%; in the assay with MCF7 breast it was 12.4%; in the assay with HCT-116 colon it was 0.54% (active). For the same molecule, the growth in the assay on HCC-2998 colon was 16.3%; in the assay with KM12 colon, 18.8%.
On to `CCOC(=O)/C=c1\sc2n(c1=O)C1C(NN=2)N(CC)C(=O)N1CC` (configuration not stated), for which the growth was 64.6% in the assay with RPMI-8226 leukemia; 84.2% in the assay with OVCAR-8 ovarian; 84.8% in the assay on OVCAR-5 ovarian; 91.2% with OVCAR-4 ovarian; 89.2% in the assay on SK-OV-3 ovarian; 14.8% with OVCAR-3 ovarian. The growth in the assay on HS 578T breast is 61.5%; in the assay on NCI/ADR-RES ovarian it was 53.1%; with T-47D breast, 84%; with BT-549 breast it was 57.7%; in the assay on MDA-MB-435 melanoma, -17.8% (active); in the assay on SW-620 colon, 31.7%. In addition, the growth with MCF7 breast is 11%; in the assay on HCT-116 colon, 28.8%; in the assay on HCC-2998 colon, 77.1%; in the assay on KM12 colon, 36%.
On to `Cc1nn(-c2ccccc2)c2nc(CCl)[nH]c(=O)c12`, for which the growth in the assay with OVCAR-8 ovarian was 102%; in the assay with OVCAR-5 ovarian, 112%; with OVCAR-4 ovarian it was 110%; in the assay on SK-OV-3 ovarian, 122%; in the assay on IGROV1 ovarian, 97.4%; with OVCAR-3 ovarian, 90.9%. The growth with HS 578T breast is 120%; with NCI/ADR-RES ovarian, 105%; in the assay with T-47D breast, 66%; with BT-549 breast, 100%; in the assay on MDA-MB-435 melanoma, 97.9%; in the assay on SW-620 colon it was 85.1%. Moreover, the growth in the assay on MCF7 breast is 16.4%; in the assay with HCT-116 colon, 24.9%; in the assay with HCC-2998 colon, 108%; in the assay with KM12 colon, 53.3%.
With `CCC(CC)N1C(=O)/C(=c2\sc3n(c2=O)C2C(NN=3)N(CC)C(=O)N2CC)c2ccccc21` (configuration not stated), the growth in the assay on RPMI-8226 leukemia is 8.29% (active); with OVCAR-8 ovarian, 34.8%; with OVCAR-5 ovarian, 29.8%; with OVCAR-4 ovarian, 38.4%; in the assay on IGROV1 ovarian it was 23%; in the assay with OVCAR-3 ovarian it was 7.62% (active). The growth is 25.6% in the assay with HS 578T breast; 11% in the assay on NCI/ADR-RES ovarian; 66.5% in the assay on T-47D breast; 78.6% with BT-549 breast; -8.32% (active) in the assay on MDA-MB-435 melanoma; 27.2% in the assay with SW-620 colon. Also, the growth was 15% in the assay with MCF7 breast, 15.1% in the assay with HCT-116 colon, 21.7% in the assay with HCC-2998 colon and 14.2% in the assay with KM12 colon.
As for `COc1ccc(-c2nc3cc(Cl)c(Cl)cc3n2CC(=O)N=Nc2c(O)[nH]c3ccc(Br)cc23)cc1`, the growth in the assay with RPMI-8226 leukemia was 31.8%; in the assay on OVCAR-8 ovarian, 12%; with OVCAR-5 ovarian, -5.99% (active); in the assay on OVCAR-4 ovarian, -43.9% (active); with IGROV1 ovarian, -37.9% (active); in the assay on HS 578T breast it was -8.55% (active). The growth is -1.87% (active) with NCI/ADR-RES ovarian; -52.7% (active) in the assay on T-47D breast; 3.05% (active) with BT-549 breast; -59.1% (active) in the assay on MDA-MB-435 melanoma; -54.6% (active) with SW-620 colon; -11.6% (active) in the assay with MCF7 breast. The figures for the growth with HCT-116 colon, with HCC-2998 colon and in the assay with KM12 colon were -31.5% (active), -25.9% (active) and 5.77% (active), respectively.
For `O=S(=O)(Nc1ccc(-n2cnc3cc(-c4ccc(O)cc4)ccc32)cc1)C1CC1`, the growth was 79.8% with RPMI-8226 leukemia; 88.7% in the assay with OVCAR-8 ovarian; 107% with OVCAR-5 ovarian; 78.2% in the assay on OVCAR-4 ovarian; 117% in the assay on SK-OV-3 ovarian; 95% with HS 578T breast. In addition, the growth in the assay with NCI/ADR-RES ovarian is 94.2%; with T-47D breast, 72.9%; in the assay with BT-549 breast, 91.9%; in the assay with MDA-MB-435 melanoma, 87.7%; in the assay with SW-620 colon it was 102%; in the assay on MCF7 breast, 73.9%. Besides, the growth in the assay with HCT-116 colon is 92.7%; in the assay on HCC-2998 colon it was 103%; in the assay with KM12 colon, 68.7%.
On to `Cc1ccc(-c2nnc3sc(C4=Cc5ccccc5OC=C4)nn23)cc1`, for which the growth is 101% with RPMI-8226 leukemia; 89.8% in the assay on OVCAR-8 ovarian; 98% in the assay with OVCAR-5 ovarian; 99.2% with OVCAR-4 ovarian; 118% in the assay on SK-OV-3 ovarian; 109% with IGROV1 ovarian. Further, the growth was 112% in the assay on HS 578T breast; 98.2% with NCI/ADR-RES ovarian; 91.6% in the assay on T-47D breast; 95.7% in the assay on BT-549 breast; 93.7% with MDA-MB-435 melanoma; 99.9% in the assay on SW-620 colon. The figures for the growth in the assay on HCT-116 colon and in the assay on KM12 colon were 104% and 106%, respectively.
Take `C#C[C@]1(O)CC[C@H]2[C@@H]3CC=C4c5sc(Nc6cc(OC)ccc6OC)nc5CC[C@]4(C)[C@H]3CC[C@@]21C`: the growth was 40.1% in the assay with OVCAR-8 ovarian; 56.7% in the assay with OVCAR-5 ovarian; 64.3% in the assay on OVCAR-4 ovarian; 5.82% (active) in the assay on SK-OV-3 ovarian; 47.9% in the assay on IGROV1 ovarian; 59.2% with OVCAR-3 ovarian. Besides, the growth in the assay with HS 578T breast is -13.8% (active); in the assay on T-47D breast, 22.8%; with BT-549 breast, 30.2%; with SW-620 colon, 18.4%; with MCF7 breast, -2.69% (active); in the assay on HCT-116 colon, 19.3%. The growth with KM12 colon is 24.6%.
Regarding `COc1ccc2c(C3=C(c4c[nH]c5ccccc45)C(=O)N(O)C3=O)coc2c1`, the growth with RPMI-8226 leukemia is 72.1%; in the assay with OVCAR-8 ovarian, 77.5%; in the assay with OVCAR-5 ovarian, 105%; in the assay on OVCAR-4 ovarian, 114%; in the assay on SK-OV-3 ovarian, 86.5%; in the assay on IGROV1 ovarian, 77.1%. Besides, the growth with HS 578T breast was 96.4%; with T-47D breast, 40.6%; in the assay on BT-549 breast, 118%; with MDA-MB-435 melanoma, 107%; in the assay with SW-620 colon, 98.6%; with MCF7 breast it was 44.5%. The growth in the assay on HCT-116 colon is 93.1%; with HCC-2998 colon, 103%; in the assay on KM12 colon, 97.6%.
`O=C(Cn1cc(CN2C(=O)c3ccc([N+](=O)[O-])cc3C2=O)nn1)Nc1ccccc1Br`: the growth in the assay with RPMI-8226 leukemia is 102%; in the assay with OVCAR-8 ovarian it was 116%; with OVCAR-5 ovarian it was 106%; in the assay with OVCAR-4 ovarian, 113%; in the assay with SK-OV-3 ovarian it was 90.5%; in the assay on HS 578T breast, 110%. Further, the growth with NCI/ADR-RES ovarian was 99.3%; in the assay with T-47D breast, 104%; in the assay on BT-549 breast, 115%; in the assay on SW-620 colon it was 97.4%; in the assay on MCF7 breast, 94.3%; in the assay on HCT-116 colon, 98.8%. Besides, the growth is 101% with HCC-2998 colon and 102% in the assay on KM12 colon.
`CCN1C/C(=N\S(=O)(=O)c2ccccc2)N(CC)C1=S`: the growth in the assay on OVCAR-8 ovarian is 99.7%; in the assay with OVCAR-5 ovarian, 103%; with OVCAR-4 ovarian, 106%; in the assay on SK-OV-3 ovarian, 118%; in the assay on IGROV1 ovarian, 107%; with OVCAR-3 ovarian it was 119%. Further, the growth was 105% in the assay on HS 578T breast; 99.8% in the assay on NCI/ADR-RES ovarian; 102% in the assay with T-47D breast; 97.3% in the assay with BT-549 breast; 101% in the assay on MDA-MB-435 melanoma; 107% with SW-620 colon. The growth is 97.3% in the assay on MCF7 breast, 91.5% in the assay with HCT-116 colon, 98.4% in the assay with HCC-2998 colon and 103% with KM12 colon.
For the molecule `COc1cc2c3c(n(CCCNC4CCCCC4)c(=O)c2cc1OC)-c1cc2c(cc1C3=O)OCO2`, the growth with RPMI-8226 leukemia was -46.5% (active); with OVCAR-8 ovarian it was -66.8% (active); in the assay on OVCAR-5 ovarian, -86.4% (active); with OVCAR-4 ovarian, 93.2%; in the assay with SK-OV-3 ovarian, 104%; with IGROV1 ovarian, -30.9% (active). For the same molecule, the growth was 90.5% in the assay with HS 578T breast; 91.5% in the assay with T-47D breast; 78.2% in the assay on BT-549 breast; 102% in the assay with MDA-MB-435 melanoma; -76.8% (active) in the assay with SW-620 colon; -78.1% (active) in the assay with MCF7 breast. In addition, the growth in the assay with HCT-116 colon is -72.3% (active); in the assay on HCC-2998 colon, 73.3%; in the assay with KM12 colon, 57.4%.
As to `C=CCn1c(SCC(=O)Nc2cccc(C(=O)/C=C/c3ccc(Cl)cc3)c2)nc2ccccc2c1=O`, the growth in the assay on RPMI-8226 leukemia was 9.15% (active); in the assay with OVCAR-8 ovarian it was 95%; with OVCAR-5 ovarian, 97.9%; in the assay with OVCAR-4 ovarian, 87.6%; in the assay with IGROV1 ovarian, 96.4%; in the assay with HS 578T breast, 87.3%. Moreover, the growth with T-47D breast was 78.6%; in the assay with BT-549 breast, 94.6%; in the assay on MDA-MB-435 melanoma it was 92.3%; with SW-620 colon, 77.4%; in the assay on MCF7 breast, 28.3%; in the assay with HCT-116 colon it was 15.4%. Besides, the growth with HCC-2998 colon was 94.8%; with KM12 colon it was 88%.

The record behind these values is PubChem BioAssay (NCI).
